According to PubChem BioAssay (NCATS):
Results filed as inconclusive are left out. The source made the active and inactive calls. Calls come from the whole dose curve; as a rule, active = well fitted curve in the direction sought with a large enough effect; inconclusive = small, poorly fitted or top-dose-only effect, or another doubt; inactive = no such curve, though single readings can be large; an effect the other way counts as inactive or inconclusive.

Experiments:
[1] = target: Cytochrome P450 3A4 (Homo sapiens) (UniProt P08684); test: qHTS Assay for Inhibitors and Substrates of Cytochrome P450 3A4 (AID 884); note: series mostly up to about 57 µM; nearly all actives have a fitted effect of over 50% in size
Cytochrome P450 3A4 (Homo sapiens), sequence (P08684 whole entry, looked up): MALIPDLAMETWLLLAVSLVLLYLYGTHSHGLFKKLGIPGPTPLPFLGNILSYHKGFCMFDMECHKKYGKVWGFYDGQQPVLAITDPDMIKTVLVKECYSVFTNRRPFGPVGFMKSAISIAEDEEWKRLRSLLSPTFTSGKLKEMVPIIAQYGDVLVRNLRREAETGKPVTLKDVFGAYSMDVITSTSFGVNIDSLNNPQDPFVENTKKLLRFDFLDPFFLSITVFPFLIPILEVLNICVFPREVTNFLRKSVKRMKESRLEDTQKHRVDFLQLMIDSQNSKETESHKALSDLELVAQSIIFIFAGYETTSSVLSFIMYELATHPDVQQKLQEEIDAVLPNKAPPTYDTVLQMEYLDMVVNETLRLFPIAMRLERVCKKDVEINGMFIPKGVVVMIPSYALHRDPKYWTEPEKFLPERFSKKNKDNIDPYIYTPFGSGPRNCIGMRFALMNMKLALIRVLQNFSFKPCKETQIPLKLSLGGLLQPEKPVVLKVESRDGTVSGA
How it was run: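 Luminescent readout of luciferin produced by CYP3A4 (20 nM) dealkylation of Luciferin-PPXE, 25 uM (its KM). NADPH-driven reaction ran 60 min at RT after 10 min compound preincubation; data scaled to 57 uM ketoconazole as 100% inhibition.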

[2] = Cell Viability - LYMP2-001 (AID 921); note: series mostly up to about 92 µM; nearly all actives have a fitted effect of over 70% in size
How it was run: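 qHTS, 1536-well; lymphoblastoid cells, 24 hr compound, 37 C; ATP by CellTiter-Glo, 30 min RT; luminescence; Hill-fit AC50.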

[3] = MultiTox-Fluor Cytotoxicity Assay - LYMP1-001 - Dead Cells (AID 946)
How it was run: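 In this qHTS, 15 uM tetraoctylammonium bromide defined 100% and DMSO defined basal activity. Lymphoblastoid cells (LYMP1-001, 2500 per well) received compound for 16 hr at 37 C before a fluorogenic dead-cell substrate readout at 485/520 nm.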

[4] = MultiTox-Fluor Cytotoxicity Assay - LYMP1-001 - Live Cells (AID 947)
[5] = Cell Viability - LYMP1-002 - Assay at 16 hr (AID 948)
How it was run: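 Acute cytotoxicity is scored as a concentration-dependent fall in intracellular ATP in a human lymphoblastoid line (LYMP1-002) after 16 hr compound exposure at 37 C, measured by luciferase luminescence.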

[6] = MultiTox-Fluor Cytotoxicity Assay - LYMP1-002 - Live Cells (AID 955);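 note: cells exposed to compound for 16 hours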
How it was run: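 In this qHTS viability format, lymphoblastoid cells (LYMP1-002, human) received compound for 16 hr at 37 C. Fluorogenic GF-AFC cleavage by viable cells was detected at 405/510 nm after 1 h at room temperature.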

[7] = MultiTox-Fluor Cytotoxicity Assay - LYMP1-003 - Dead Cells (AID 961); note: nearly all actives have a fitted effect of over 70% in size
How it was run: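 Acute toxicity is scored as increased dead-cell protease activity in human lymphoblastoid LYMP1-003 cells after 16 h compound exposure in complete culture medium. Activity is normalized to DMSO basal and 15 uM tetraoctylammonium bromide as full response.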

[8] = MultiTox-Fluor Cytotoxicity Assay - LYMP1-003 - Live Cells (AID 962);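 note: cells exposed to compound for 16 hours at 37 °C; cytotoxic hits lower the live-cell protease signal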
How it was run: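 Human lymphoblastoid line LYMP1-003 in complete culture medium, treated 16 hr with titrated compounds. Viable cells quantified via cell-permeant GF-AFC substrate fluorescence; AC50 derived by Hill fitting.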

[9] = Cell Viability - LYMP1-003 - Assay at 24 hr (AID 963)
How it was run: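 The lymphoblastoid line was treated with titrated compounds for 24 hours, and viable cell number estimated from luciferase-based ATP luminescence.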

[10] = Cell Viability - LYMP1-003 - Assay at 40 hr (AID 964); note: series mostly up to about 92 µM; nearly all actives have a fitted effect of over 60% in size
How it was run: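 Acute toxicity is scored as a concentration-dependent loss of intracellular ATP in LYMP1-003 cells (2500/well, complete medium) after 40 hr at 37 C, measured by CellTiter-Glo luminescence; AC50 values derive from standard Hill modelling.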

[11] = Cell Viability - LYMP2-003 (AID 965);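 note: cells exposed to compounds for 24 h before reading; nearly all actives have a fitted effect of over 50% in size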
How it was run: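 Acute cytotoxicity is scored as a concentration-dependent drop in intracellular ATP, measured by luciferase luminescence in human lymphoblastoid cells treated for 24 hours at 37 C. AC50 values derive from Hill-equation modelling.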

[12] = Cell Viability - LYMP2-005 (AID 967); note: series mostly up to about 92 µM
How it was run: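 qHTS viability screen in LYMP2-005 cells: 24 h at 37 C with compound, ATP luminescence via CellTiter-Glo, AC50 from Hill curves.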

[13] = Cell Viability - LYMP2-009 (AID 968); note: series mostly up to about 92 µM; nearly all actives have a fitted effect of over 55% in size
[14] = Cell Viability - LYMP2-011 (AID 969); note: nearly all actives have a fitted effect of over 60% in size
How it was run: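 Cells seeded at 2500 per well rest 5 hr before compound addition, then incubate 24 hr at 37 C. CellTiter-Glo reagent is added for 30 min at room temperature before luminescence detection.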

[15] = Cell Viability - LYMP2-013 (AID 970); note: series mostly up to about 92 µM; nearly all actives have a fitted effect of over 55% in size
How it was run: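 In complete culture medium, human lymphoblastoid cells were dosed for 24 hr at 37 C, with tetraoctylammonium bromide (6.4pM to 92 uM) as positive control. Viability reflects luciferase-based ATP signal; AC50 derived from concentration-response curves.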

[16] = Cell Viability - LYMP2-017 (AID 972);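 note: series mostly up to about 92 µM; cells exposed to compound for 24 hours at 37 °C; nearly all actives have a fitted effect of over 55% in size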
How it was run: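 In this qHTS format, lymphoblastoid cells in complete medium receive test compound for a day at 37 C before ATP content is quantified by luciferase luminescence. Reported AC50 figures come from standard Hill-equation curve fitting.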

[17] = Cell Viability - LYMP2-019 (AID 973); note: nearly all actives have a fitted effect of over 55% in size
How it was run: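 AC50 values come from Hill-equation modelling of qHTS concentration-response curves, where viability is measured as luciferase-based ATP luminescence in the lymphoblastoid line after 24 hr compound exposure in complete culture medium.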

[18] = Cell Viability - LYMP2-021 (AID 974)
How it was run: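 In qHTS format, compounds are tested against 2500 lymphoblastoid cells per well for 24 h; viable cell number is inferred from ATP-driven luciferase light, and Hill-equation fitting yields AC50 values.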

[19] = Cell Viability - LYMP2-023 (AID 975)
How it was run: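 In this qHTS, ATP-based luciferase luminescence (CellTiter-Glo) is quantified in human lymphoblastoid cells after 24 hr compound treatment at 37 C; tetraoctylammonium bromide serves as positive control. Concentration-response curves are Hill-fitted to give AC50.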

[20] = Cell Viability - LYMP2-025 (AID 976); note: series mostly up to about 92 µM
How it was run: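 Luminescent ATP readout after 24 hr treatment of a human lymphoblastoid line (LYMP2-025, 2500 cells/well, 37 C). Reagent developed 30 min at room temperature; AC50 fitted with the Hill equation.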

[21] = Cell Viability - LYMP2-002 (AID 977);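 note: series mostly up to about 92 µM; compound exposure lasted 24 h at 37 °C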
How it was run: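 Human lymphoblastoid cells, 2500/well, complete medium; 5 h 37 C settle; compound 24 h 37 C; CellTiter-Glo, 30 min RT; luminescence. Decrease in ATP = cytotoxicity; AC50 via Hill equation.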

[22] = Cell Viability - LYMP2-006 (AID 978); note: series mostly up to about 92 µM; nearly all actives have a fitted effect of over 60% in size
How it was run: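 Concentration-dependent loss of intracellular ATP in a human lymphoblastoid line after 24 hr treatment at 37 C was measured by CellTiter-Glo luminescence, with AC50 values obtained from standard Hill-equation modelling.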

[23] = Cell Viability - LYMP2-007 (AID 979);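 note: cells exposed to compound for 24 h before reading; nearly all actives have a fitted effect of over 60% in size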
How it was run: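 Measured via luciferase-based ATP quantitation: lymphoblastoid cells, 24 hr compound exposure at 37 C, AC50 from Hill fits.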

Measured: Potency

CC1=C2[C@H](/C=C(\C)C(=O)O)CC[C@@H](C)[C@H]2CC1
inactive: all assays above
